Bioassay records deposited in PubChem BioAssay by National Center for Advancing Translational Sciences (NCATS).
The list is not random: actives were taken first. Their share in the collection is about 7.5%.
FLuc modulator – inhibits or activates purified firefly luciferase, miR-21 counter-screen; P08659; purified FLuc, Km substrates, luminescence inhibition; Potency, µM (titrated, usually from 57.5 µM), inactives show top-dose activity change, negative = inhibition, most hits filed as inhibitors; actives 6.9% (n = 360,000); AID 588342;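 note: plate controls were vehicle for no effect and reference inhibitor for full effect; nearly all actives have a fitted effect of over 55% in size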
Target sequence (P08659 whole entry, looked up): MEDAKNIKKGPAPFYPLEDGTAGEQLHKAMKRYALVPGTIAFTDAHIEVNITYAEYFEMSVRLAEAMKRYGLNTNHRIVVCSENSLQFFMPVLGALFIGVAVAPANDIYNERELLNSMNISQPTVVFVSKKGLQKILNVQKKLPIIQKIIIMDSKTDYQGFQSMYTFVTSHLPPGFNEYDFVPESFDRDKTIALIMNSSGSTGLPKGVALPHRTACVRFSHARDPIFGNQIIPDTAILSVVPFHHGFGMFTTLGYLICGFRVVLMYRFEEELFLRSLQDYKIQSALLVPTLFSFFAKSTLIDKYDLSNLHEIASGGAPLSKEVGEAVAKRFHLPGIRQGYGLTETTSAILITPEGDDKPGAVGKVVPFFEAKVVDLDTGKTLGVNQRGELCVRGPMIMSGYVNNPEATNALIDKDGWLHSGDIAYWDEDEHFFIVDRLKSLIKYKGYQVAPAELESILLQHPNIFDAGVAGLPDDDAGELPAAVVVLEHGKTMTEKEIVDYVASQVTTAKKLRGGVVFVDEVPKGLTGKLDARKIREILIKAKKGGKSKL
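Purified P. pyralis luciferase, 10 nM final, with Km-level 10 uM D-luciferin and 10 uM ATP in 50 mM Tris acetate pH 7.5, 10 mM Mg acetate, 0.01% Tween-20, 0.05% BSA; 6-point qHTS titration about 60 µM downward; luminescence read.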
ELG1 genotoxic – induces genotoxicity in HEK293T cells with luciferase-tagged ELG1 | Potency, µM (titrated, usually from 46 µM), inactives show at the highest dose activity change, positive = activation, usual class: activators | actives 1.3% (n = 330,000) | HEK293T ELG1-luciferase reporter, luminescence, 16 h; note: % of control where 0% means no effect; nearly all actives have a fitted effect of over 60% in size
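Genotoxic stress is detected as increased luminescence from luciferase-tagged ELG1 in HEK293T cells, measured with ONE-Glo after a 16 hr treatment at 37 °C.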
KinaseGlo FLuc – counter-screen: inhibitors of Kinase-Glo firefly luciferase; Q27757; Kinase-Glo luciferase, ATP luminescence, 8 min; Potency, µM (top dose mostly 38.3 µM), for inactives: at the highest dose activity change, negative = inhibition, most hits filed as inhibitors; actives 0.28% (n = 200,000); note: % is set by controls: 0 for no effect and ±100 for the full control effect; nearly all actives have a fitted effect of over 60% in size
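Compounds were added to a substrate mix at pH 7.2 (50 mM imidazole, 10 uM ATP, within the enzyme's linear range), followed by Kinase-Glo detection reagent; luminescence was measured after 8 minutes at ambient temperature.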
NPC1 prom act – NPC1 promoter activation; Huh7 NPC1 promoter luciferase reporter, 24 h; actives 2.4% (n = 320,000); AID 485313; Potency, µM (highest dose often 9.22 µM), for the others: at the highest dose activation, actives largely listed as activators; note: % of control where 0% means no effect; nearly all actives have a fitted effect of over 60% in size
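Luciferase expression driven by the NPC1 promoter was measured in stably transfected Huh7 cells after a 24 h compound incubation, using a luciferase reagent and a luminescence read.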
Rab9 prom act – Rab9 promoter activation. Huh7 Rab9 promoter-luciferase reporter, luminescence, 24 h. actives 2.8% (n = 320,000). Potency, µM (highest dose often 9.22 µM), without a hit: top-dose activation, negative = inhibition, actives largely listed as activators; note: % of control where 0% means no effect; nearly all actives have a fitted effect of over 60% in size
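Promoter activation is measured as luciferase luminescence in Huh7 cells stably transfected with a Rab9 promoter–luciferase construct, following 24 h compound exposure at 37 °C and 10 min reagent incubation at ambient temperature.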
SMN2 splice enh – SMN2 splice variant enhancement. HEK293 SMN2-luciferase splicing reporter, luminescence, 30-36 h. AID 1458. actives 2.8% (n = 210,000). Potency, µM (top dose mostly 46.1 µM), without a hit: top-dose activity change, positive = activation, hits mostly activators; note: % of control where 0% means no effect; nearly all actives have a fitted effect of over 55% in size
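HEK293 cells carry an SMN2 minigene-luciferase reporter in which exon 7 inclusion puts luciferase in frame. Cells were seeded at 2000 cells/well, attached for 10-12 hours, then exposed to compounds for 30-36 hours at 37C before ONE-Glo luminescence.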
* = called active by the depositor; ? = inconclusive; / = no result given; [ ] = another dose, or the depositor's remark. Calls come from the whole dose curve; as a rule, active = well fitted curve in the direction sought with a large enough effect; inconclusive = small, poorly fitted or top-dose-only effect, or another doubt; inactive = no such curve, though single readings can be large; an effect the other way counts as inactive or inconclusive. Potency is the fitted concentration of half-maximal effect.

SMILES	FLuc modulator	ELG1 genotoxic	KinaseGlo FLuc	NPC1 prom act	Rab9 prom act	SMN2 splice enh
CN(C)/N=C/C=C1\CCC/C(=C/c2cccs2)C1=O	0.85µM*	?	/	?	3.2µM*	/
COc1ccc2c(c1)O[C@H](c1ccc3c(c1)OCO3)[C@@H](OC(=O)Nc1ccc(C)c(Br)c1)C2=O	/	/	1%	/	/	-3%
Cc1nn(C(C)C(=O)NC2CCC(C)CC2)c(=O)c2cc3sccc3n12 (centres undefined)	6%	/	/	/	/	-9%
Cc1ccc2c(nc3s/c(=C/c4cccs4)c(=O)n32)c1C	1.9µM*	16µM*	-7%	29%	3.5µM*	?
Cc1ccc(C(=O)NCCOc2cccc(C)c2)cc1	24µM*	?	1%	29%	27%	26%
CC(C)Oc1cccc(-c2cc(C(=O)NC(=S)N(C)c3ccccc3C(=O)O)c3ccccc3n2)c1	2.7µM*	3%	0%	1%	-1%	18%
NC(=O)C(C(=O)/C=C/c1ccc(Cl)cc1)=C1SCCS1	?	2%	/	-11%	-17%	/
CCN(C(=O)Cc1ccc(Br)cc1)C1CCCCC1	7%	/	3%	/	/	-12%
Cc1csc(NC(=O)c2cccn2C)n1	8.5µM*	?	?	3.5µM*	2.2µM*	16µM*
Cc1ccc(C(=O)/C=C/c2ccccc2)o1	2.4µM*	-1%	-8%	-4%	-4%	-22%
O=C(N/N=C/c1cccnc1)c1ccccc1Br	-10%	2%	/	3%	-2%	/
CCOc1ccc(N=Cc2c(O)c3ccccc3oc2=O)cc1	0.85µM*	9%	?	-1%	-1%	-6%
Cc1ccc(C(=O)N/N=C2\CCc3ccccc32)c(C)c1	4.8µM*	2.3µM*	0%	?	2.2µM*	0.79µM*
COc1ccc(NC(=O)Nc2ccc3c(c2)CCC3)cc1	-13%	21µM*	/	?	?	/
CC(=O)Oc1ccc2oc(/C=C/N(C)C)c([N+](=O)[O-])c2c1	15µM*	?	0%	28%	20%	0%
O=C(Nc1cccc(C(F)(F)F)c1)c1cc(-c2ccco2)on1	?	7%	/	1%	3%	/
CN(C)/N=C/C=C1\CC/C(=C\c2ccc(Br)cc2)C1=O	?	?	0%	17%	?	1%
CNC(=O)/C(C#N)=C/c1ccc(-c2ccc(OC)cc2[N+](=O)[O-])o1	?	13%	2%	29%	?	16µM*
COC(=O)C1(C(=O)OC)C[C@@H]2CON=C2[C@H]1c1ccccc1	/	/	1%	/	/	3%
COc1ccc(S(=O)(=O)N2CCCOC2CNC(=O)C(=O)NC2CCCC2)cc1 (centres undefined)	-3%	3%	/	-7%	3%	/
Cc1ccc(-c2csc(N/N=C/C=C/c3ccccc3)n2)cc1	-13%	0%	-5%	-3%	0%	1%
Cn1nccc1C(=O)Nc1ccn(C23CC4CC(CC(C4)C2)C3)n1	27µM*	?	4%	7%	-2%	-56%
Cc1ccc(C(=O)Nc2ccc(C(=O)OCc3cc(=O)n4c5c(sc4n3)CCCC5)cc2)cc1	-5%	/	/	/	/	/
COc1ccccc1CCNC(=O)Cc1c(C)c2ccc(O)cc2oc1=O	-14%	/	/	/	/	-6%
Cc1ccc(-c2cc(C(=O)N(C)Cc3cnn(C)c3C)c3cc(Br)ccc3n2)cc1	11µM*	-12%	1%	2%	17%	-20%
SMILES	FLuc modulator	ELG1 genotoxic	KinaseGlo FLuc	NPC1 prom act	Rab9 prom act	SMN2 splice enh
CCC/C=C(\CCC)C(NC(=O)c1ccco1)c1ccc(C(=O)OC)cc1 (centres undefined)	/	/	-7%	/	/	-14%
N/C(=N\C(=S)Nc1ccccc1)c1ccccc1	11µM*	?	/	0.5µM*	0.71µM*	/
Cc1ccc(S(=O)(=O)Nc2cccc(-c3ccc(N4CCCCCC4)nn3)c2)c(C)c1	11µM*	?	/	?	?	/
COc1ccccc1Cc1nc2ccccc2nc1SCC(=O)NCc1ccccc1Cl	-2%	/	/	/	/	/
O=C(NNC(=O)c1cc2ccccc2cc1O)NC1CCCCC1	-3%	3%	/	9%	16%	/
O=c1/c(=C/c2ccc([N+](=O)[O-])cc2)sc2n1CCCN=2	?	?	-1%	2.8µM*	3.5µM*	12%
CN(C)c1ccc(/C=C2\CCCCC2=O)cc1	2.7µM*	5.8µM*	-4%	3.5µM*	3.2µM*	22µM*
Cc1ccc2cc3c(N)c(C(=O)N4CC(=O)Nc5ccccc54)sc3nc2c1	-14%	26%	-3%	-13%	-4%	2%
NS(=O)(=O)c1ccc(NC(=S)Nc2ccn(Cc3cccc4ccccc34)n2)cc1	2%	-7%	/	-10%	-7%	/
Cc1ccc(C(=O)O/N=C(\N)c2ccccn2)cc1	0.024µM*	?	/	0.5µM*	1.1µM*	/
Nn1c(SCc2cccc(F)c2)nnc1-c1cccnc1	3%	5%	/	1%	10%	/
COc1cccc(/C=N/Nc2ncnc3c2[nH]c2ccc(C)cc23)c1OC	1.5µM*	8%	/	17%	24%	/
COc1ccc(N(CC(=O)NCc2ccccc2Cl)S(=O)(=O)c2c(C)[nH]c(=O)[nH]c2=O)cc1	-19%	/	/	/	/	4%
Cc1ccc(CSc2nnc(CNc3ccc(F)cc3)o2)cc1	-19%	-6%	-1%	-5%	-3%	-33%
N/C(=N\OC(=O)CCc1ccccc1)c1ccc(Br)cc1	?	14%	-3%	-4%	1%	6%
NC(=O)NNC1=Nc2cccc3cccc1c23	2%	-6%	-3%	-12%	0%	-4%
Cc1cccc(NC(=O)CSc2nnc3ccc(-c4ccccn4)nn23)c1	3%	-1%	/	0%	-1%	/
O=C(NC(=S)NCc1cccnc1)c1cc2ccccc2o1	?	-8%	4%	0%	12%	9%
Cc1cc(CN2CCCC(C(=O)Nc3ccc(-c4nc5ccccc5[nH]4)cc3)C2)n[nH]1 (centres undefined)	15µM*	19%	/	?	?	/
Cc1nc2cc(NC(=O)c3ccc(Br)s3)ccc2s1	0.48µM*	?	/	0.4µM*	0.32µM*	/
O=C(O)c1cc(-c2ccc(-c3c(-c4ccc5c(c4)OCO5)noc3-c3ccsc3)cc2)nc2ccccc12	19µM*	3%	/	?	21%	/
NC(=O)C1CCCN(CC(O)COCc2ccc(Cl)cc2)C1 (centres undefined)	-2%	3%	/	-4%	-4%	/
COc1ccc(-c2nc3ccccc3s2)cc1NC(=O)c1cc(OC)c(OC)c(OC)c1	?	/	/	/	/	4%
COc1cccc(Nc2ncnc3nc[nH]c23)c1	19µM*	13%	-12%	?	?	13µM*
CC(C)(CO)NC(=O)c1ccc2c(c1)C(=O)c1ccccc1-2	19µM*	23µM*	/	2.5µM*	?	/
COc1ccc(S(=O)(=O)N(CC(=O)Nc2cc(Cl)ccc2C)Cc2ccccc2)cc1OC	5%	/	/	/	/	-55%
CCc1ccc(-n2c(SCc3ccccc3C)nc3[nH]ncc3c2=O)cc1	-7%	/	/	/	/	/
CCN(CC)c1ccc(/C=N/NC(=O)c2c(Cl)cnn2C)c(O)c1	?	?	-4%	-19%	-33%	-71%
CCCCOC(=O)c1nnc(-c2ccccc2)o1	12µM*	3%	/	1%	2%	/
CC1=NN(C(N)=S)C(=O)C1N=Nc1ccccc1 (centres undefined)	24µM*	?	-1%	-50%	25%	24%
